# In PubChem BioAssay (NCATS):
# Where “and” joins values, the source holds several entries; their conditions need not be identical. Identical values can stand only once. Results filed as inconclusive are left out. Entries that show only a call come without a potency. More than one record can exist for a structure, and the calls need not agree. Calls of active or inactive are those of the source. Unless noted, the call rests on the fitted dose curve; in most records, active means well fitted curve in the direction sought with a large enough effect; inconclusive means small, poorly fitted or top-dose-only effect, or another doubt; inactive means no such curve, though single readings can be large; an effect the other way counts as inactive or inconclusive.
# Assays:
# [1] = target: Arylsulfatase A (Homo sapiens) (UniProt P15289); test: qHTS screen for enhancers of Arylsulfatase A (ASA1): LOPAC Validation Assay (AID 720538); conditions: outcome: dose series up to 57.5 µM
# How it was run: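 First, ASA-I179S fibroblasts from an MLD patient adhered for 6 hrs. Next, compounds were added for 48h. Then pNCS substrate (0.5mM final) with lysis buffer reacted 14h at room temperature before NaOH stop and fluorescence measurement.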
# [2] = qHTS for compounds that reverse cellular toxicity of Amyloid beta (A-beta) peptide in yeast: LOPAC Validation Assay (AID 720559)
# How it was run: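 Activity is expressed relative to DMSO and an equimolar ferric chloride/clioquinol mix. Compounds were pinned into medium with A-beta-expressing yeast, grown 48 hr at 30 C, then read by absorbance at 600 nm.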
# [3] = qHTS for Activators of Parkin Expression: LOPAC Validation Assay (FLuc Reporter) (AID 720573)
# How it was run: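 A neuronal cell line harbouring FLuc and NLuc reporters behind the Parkin promoter was exposed to compounds for 24 h. Firefly luciferase signal, measured after 10 min with detection reagent, was scaled to DMSO and positive-control wells.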
# [4] = target: T1, Hexokinase-4 (Homo sapiens) + Glucokinase regulatory protein (Homo sapiens) (UniProt P35557+Q14397); test: qHTS assay for inhibitors of recombinant human GCK-GKRP interaction: Diaphorase-coupled assay (AID 743205)
# How it was run: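 Inhibitors of the GCK–GKRP complex relieve GKRP suppression of GCK, detected through a G6PDH–diaphorase cascade reducing resazurin. Human GST-GCK and FLAG-GKRP are used at 10 nM with 5 mM glucose and 0.4 mM ATP.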
# [5] = target: T1, Hexokinase-4 (Homo sapiens) + Glucokinase regulatory protein (Homo sapiens); test: qHTS assay for inhibitors of recombinant human GCK-GKRP interaction: ADP-Glo assay (AID 743206)
# How it was run: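 GST-GCK and FLAG-GKRP (15 nM each in the dispensed mix, with 2 uM S6P) react with 0.4 mM ATP and 5 mM glucose (final) in Hepes pH 7.6 for 60 min at room temperature. ADP is measured by ADP-Glo luminescence.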
# [6] = target: T1, Hexokinase-4 (Homo sapiens) + Glucokinase regulatory protein (Homo sapiens); test: qHTS assay for inhibitors of recombinant human GCK-GKRP interaction: HTRF assay (AID 743207)
# How it was run: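 Steps: dispense GCK–GKRP complex (5 nM each, GST- and FLAG-tagged) with 2 uM S6P; pin in compounds; add XL665/Eu-cryptate-labelled antibodies; incubate 60 min at room temperature; read time-resolved FRET at 665 and 615 nm.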
# [7] = qHTS Assay for Identifying Gametocytocidal Compounds (AID 743244); further: potency means the concentration at half of the fitted maximal effect;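 on max response: actives lower the fluorescent signal which means gametocytes are killed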; conditions: P. falciparum 3D7 stage III-V gametocytes, alamarBlue, 72 h; max response: stronger effect = lower value
# How it was run: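 Stage III-V P. falciparum 3D7 gametocytes, 20,000 per well, were exposed to compounds for 72 h at 37C, 5% CO2. AlamarBlue was then added for 24 h and viability was read as fluorescence at Ex 525/Em 598 nm.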
# [8] = qHTS profiling of the MIPE4 collection as inhibitors of Plasmodium falciparum (3D7) proliferation (AID 743344; call rule not given here); conditions: P. falciparum 3D7 in erythrocytes, SYBR Green DNA fluorescence, 72 h; at 28.5 µM (top of the series) unless noted
# How it was run: (§1)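 Erythrocytes infected with P. falciparum (0.3% parasitemia, 2.5% hematocrit) incubated with compounds 72 h at 37 C, 5% CO2. Lysis with saponin/Triton buffer containing SYBR Green I, overnight at room temperature in the dark; DNA fluorescence (485/535 nm) normalised to 0.29 uM artemisinin and DMSO.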
# [9] = qHTS assay for small molecule agonists of the antioxidant response element (ARE) signaling pathway measured by Nrf2-dependant transcriptional activity (AID 720636; active means well fitted curve in the direction sought with a large enough effect in the repeat runs; an effect the other way counts as inactive or inconclusive)
# How it was run: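 ARE-luc HepG2 cells carrying an Nrf2-responsive luciferase reporter were plated in medium with 1% dialyzed FBS, left 6 hr at 37 C to attach, then exposed to compound for 16 hr. Luciferase luminescence was read after ONE-Glo addition.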
# [10] = qHTS assay for small molecule antagonists of the retinoid-related orphan receptor gamma (ROR-gamma) signaling pathway - cell viability counter screen (AID 720652; active means well fitted curve in the direction sought with a large enough effect in the repeat runs; an effect the other way counts as inactive or inconclusive;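 further: CHO reporter cells with doxycycline-induced ROR-gamma expression; compound exposure lasted 16 hr before ATP read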)
# How it was run: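 Cytotoxicity is quantified via intracellular ATP (CellTiter-Glo luminescence) in doxycycline-induced CHO ROR response element-luciferase reporter cells treated with compound for 16 hr at 37 C, 5% CO2.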
# [11] = qHTS assay for small molecule agonists of the antioxidant response element (ARE) signaling pathway measured by Nrf2-dependant transcriptional activity - cell viability counter screen (AID 720653; active means well fitted curve in the direction sought with a large enough effect in the repeat runs; an effect the other way counts as inactive or inconclusive); conditions: ARE-bla HepG2 viability, CellTiter-Glo ATP luminescence, 16 h; max response: stronger effect = lower value
# How it was run: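 ARE-bla HepG2 cells (2,000/well) rested 5 hrs at 37C/5% CO2, then exposed to compounds in DMSO for 16 hrs. Viability was read in the same wells as intracellular ATP by luminescence, 30 min at room temperature after reagent addition.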
# [12] = qHTS assay for cell viability of HEK293 cells (AID 743288); conditions: ATP luminescence (CellTiter-Glo), 18 h; max response: stronger effect = lower value; further: nearly all actives have a fitted effect of over 50% in size; further: potency means the concentration at half of the fitted maximal effect
# How it was run: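 The Tox21 protocol used parental HEK293 cells treated for 18 h at 37 C with compounds delivered by pintool; ATP-coupled luminescence after 30 min at room temperature gave viability.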
# [13] = qHTS assay for cell viability of the p53RE-bla HCT-116 cell line (AID 743292); further: nearly all actives have a fitted effect of over 55% in size
# How it was run: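 CellSensor p53RE-bla HCT-116 cells, 4,000/well, preincubated 5 h at 37 C, then exposed to compounds in DMSO for 16 h at 37 C. Viability read as CellTiter-Glo luminescence (intracellular ATP) after 30 min at room temperature.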
# [14] = target: Tyrosine-protein kinase Yes (Homo sapiens) (UniProt P07947); test: qHTS for small molecule inhibitors of Yes1 kinase: Primary Screen (AID 686947); further: nearly all actives have a fitted effect of over 60% in size
# How it was run: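 ADP-Glo luminescence readout; final 4 nM Yes1, 0.1 mM ATP, 0.3 mg/mL poly(E4Y), Tris pH 7.5, MgCl2, DTT, Brij-35. 20 min compound preincubation, 60 min reaction at RT. Normalized to DMSO wells with and without enzyme.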
# [15] = qHTS for small molecule inhibitors of Yes1 kinase: Counter Assay (AID 686950);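 further: no kinase present so only ADP-Glo detection of a fixed ADP amount is tested; luminescence from ADP-Glo reporting ADP in a fixed ATP and ADP mixture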
# How it was run: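 Enzyme-free ADP-Glo interference check: compounds were preincubated 20 min in buffer, then an ATP/ADP mix (0.08 mM ATP, 0.02 mM ADP final) was added for 60 min at room temperature before two-step ADP-Glo luminescence detection.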
# [16] = qHTS profiling for inhibitors of Plasmodium falciparum (3D7) proliferation (AID 743322);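 further: infected erythrocytes exposed to compound for 72 h before lysis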; conditions: P. falciparum 3D7 proliferation; at 28.7 µM (top of the series)
# How it was run: as §1
# [17] = qHTS profiling for inhibitors of Plasmodium falciparum (DD2) proliferation (AID 743323; call rule not given here); conditions: lower = more inhibition; at 28.7 µM (top of the series)
# How it was run: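 Parasite DNA quantified by SYBR Green fluorescence (ex 485, em 535 nm) after saponin/Triton lysis and overnight dark incubation. Cultures: 0.3% parasitemia, 2.5% hematocrit, 72 h, 37 C; data scaled between DMSO and 0.29 uM artemisinin.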
# T1 sequence (P35557 whole entry, looked up): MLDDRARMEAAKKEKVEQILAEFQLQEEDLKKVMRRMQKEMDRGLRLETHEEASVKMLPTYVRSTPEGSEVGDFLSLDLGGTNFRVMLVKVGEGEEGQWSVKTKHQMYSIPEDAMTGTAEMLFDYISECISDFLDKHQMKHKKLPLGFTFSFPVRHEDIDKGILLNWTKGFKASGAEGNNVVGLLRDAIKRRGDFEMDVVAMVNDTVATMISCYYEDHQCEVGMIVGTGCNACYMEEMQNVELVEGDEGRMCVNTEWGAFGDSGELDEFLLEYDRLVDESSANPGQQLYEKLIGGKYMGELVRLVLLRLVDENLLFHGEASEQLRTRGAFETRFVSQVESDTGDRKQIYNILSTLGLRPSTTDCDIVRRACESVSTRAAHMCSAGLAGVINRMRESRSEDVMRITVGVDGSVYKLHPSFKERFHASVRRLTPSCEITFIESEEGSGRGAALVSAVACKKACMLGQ
# T1 sequence (Q14397 whole entry, looked up): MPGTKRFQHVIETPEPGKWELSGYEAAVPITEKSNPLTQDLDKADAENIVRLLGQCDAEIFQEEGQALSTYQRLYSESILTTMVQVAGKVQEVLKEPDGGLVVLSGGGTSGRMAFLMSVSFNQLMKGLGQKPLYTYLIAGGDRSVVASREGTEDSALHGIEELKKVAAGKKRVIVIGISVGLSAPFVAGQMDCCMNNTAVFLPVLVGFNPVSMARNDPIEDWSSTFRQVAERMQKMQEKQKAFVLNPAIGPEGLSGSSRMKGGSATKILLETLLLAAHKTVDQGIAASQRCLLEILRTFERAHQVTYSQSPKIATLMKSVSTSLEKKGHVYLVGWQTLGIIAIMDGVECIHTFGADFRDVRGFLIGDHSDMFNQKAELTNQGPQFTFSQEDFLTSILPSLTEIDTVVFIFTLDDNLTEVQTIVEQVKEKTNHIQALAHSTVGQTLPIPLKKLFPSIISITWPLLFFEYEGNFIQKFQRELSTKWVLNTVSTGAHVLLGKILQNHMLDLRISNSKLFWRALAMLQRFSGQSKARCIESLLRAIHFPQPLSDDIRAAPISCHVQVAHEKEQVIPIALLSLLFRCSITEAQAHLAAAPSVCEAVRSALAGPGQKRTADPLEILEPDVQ
# Sequence of Arylsulfatase A (Homo sapiens) (P15289 whole entry, looked up): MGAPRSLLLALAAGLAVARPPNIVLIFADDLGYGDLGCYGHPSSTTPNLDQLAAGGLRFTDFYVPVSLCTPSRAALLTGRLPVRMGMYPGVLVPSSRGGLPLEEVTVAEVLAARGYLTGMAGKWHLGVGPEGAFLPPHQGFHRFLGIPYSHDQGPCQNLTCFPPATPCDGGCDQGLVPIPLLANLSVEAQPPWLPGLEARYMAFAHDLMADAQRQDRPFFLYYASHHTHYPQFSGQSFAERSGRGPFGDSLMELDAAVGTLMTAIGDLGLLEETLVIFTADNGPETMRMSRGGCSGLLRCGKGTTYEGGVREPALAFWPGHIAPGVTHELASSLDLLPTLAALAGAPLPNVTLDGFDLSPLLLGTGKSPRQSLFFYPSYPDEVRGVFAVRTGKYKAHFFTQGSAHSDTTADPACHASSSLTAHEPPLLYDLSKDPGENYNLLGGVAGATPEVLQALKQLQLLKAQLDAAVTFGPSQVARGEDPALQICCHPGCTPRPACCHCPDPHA
# Sequence of Tyrosine-protein kinase Yes (Homo sapiens) (P07947 whole entry, looked up): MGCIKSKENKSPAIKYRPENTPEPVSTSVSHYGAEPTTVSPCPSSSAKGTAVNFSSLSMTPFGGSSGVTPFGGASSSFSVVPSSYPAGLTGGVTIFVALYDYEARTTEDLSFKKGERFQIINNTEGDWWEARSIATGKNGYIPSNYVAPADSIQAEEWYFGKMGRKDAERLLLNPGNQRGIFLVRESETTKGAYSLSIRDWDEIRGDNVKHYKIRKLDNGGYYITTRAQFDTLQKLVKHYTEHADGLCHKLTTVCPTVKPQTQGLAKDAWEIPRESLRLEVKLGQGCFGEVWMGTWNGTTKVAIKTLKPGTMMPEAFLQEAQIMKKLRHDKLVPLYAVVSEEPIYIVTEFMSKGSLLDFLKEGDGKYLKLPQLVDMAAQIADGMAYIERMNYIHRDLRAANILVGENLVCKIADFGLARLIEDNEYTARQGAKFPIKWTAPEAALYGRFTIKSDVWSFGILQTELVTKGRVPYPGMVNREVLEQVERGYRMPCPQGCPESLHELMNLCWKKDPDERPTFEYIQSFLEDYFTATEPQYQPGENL
structure (smiles),measurement,setting,value
Cc1ccc(S(=O)(=O)N[C@@H](Cc2ccccc2)C(=O)CCl)cc1,outcome,[1],inactive
same,outcome,[2],inactive
same,outcome,[3],inactive
same,outcome,[4],inactive
same,outcome,[5],inactive
same,outcome,[6],inactive
same,max response,[7],11.5% (inactive)
same,"parasite growth, % of DMSO control",[8],90.3%
Cc1ncc([N+](=O)[O-])n1CCO,outcome,[9],inactive
same,Potency,[10],inactive
same,max response,[11],-1.04% (inactive)
same,max response,[7],-1.29% (inactive)
same,max response,[12],-4.68% (inactive)
same,Potency,[13],inactive
same,"parasite growth, % of DMSO control",[8],88.2%
CC(=O)[C@H]1CC[C@H]2[C@@H]3CCC4=CC(=O)CC[C@]4(C)[C@H]3CC[C@]12C,outcome,[2],inactive
same,outcome,[3],inactive
same,outcome,[9],inactive
same,max response,[11],-18% (inactive) and -11.7% (inactive) and -23.6% (inactive)
same,outcome,[4],inactive
same,outcome,[5],inactive
same,outcome,[6],inactive
same,max response,[7],-0.829% (inactive) and 23.1% (inactive)
same,Potency,[12],44.7 µM (active)
same,max response,[12],-28% (inactive)
same,Potency,[13],inactive
COc1cc2ncnc(Nc3cccc(Cl)c3)c2cc1OC,outcome,[1],inactive
same,outcome,[2],inactive
same,outcome,[3],inactive
same,outcome,[4],inactive
same,outcome,[5],inactive
same,outcome,[6],inactive
same,max response,[7],13.8% (inactive)
same,"parasite growth, % of DMSO control",[8],8.74%
O=S(=O)(c1cccc2cnccc12)N1CCCNCC1,outcome,[14],inactive
same,outcome,[15],inactive
same,max response,[7],-7.26% (inactive)
NNC(=O)c1ccncc1,outcome,[9],inactive
same,Potency,[10],inactive
same,max response,[11],-4.52% (inactive)
same,max response,[7],-1.22% (inactive)
same,max response,[12],-4% (inactive)
same,Potency,[13],inactive
same,"parasite growth, % of DMSO control",[8],5.29%
C[C@]12C=CC(=O)C=C1CC[C@@H]1[C@@H]2C(=O)C[C@@]2(C)[C@H]1CC[C@]2(O)C(=O)CO,outcome,[9],inactive
same,Potency,[10],inactive
same,max response,[11],1.48% (inactive)
same,max response,[7],18% (inactive)
same,max response,[12],0.765% (inactive)
same,Potency,[13],inactive
same,"parasite growth, % of DMSO control",[8],93.3% [at 9.64 µM]
Cc1noc(NS(=O)(=O)c2ccc(N)cc2)c1C,outcome,[9],inactive
same,Potency,[10],inactive
same,max response,[11],-4.33% (inactive) and -0.699% (inactive)
same,max response,[7],-10.4% (inactive) and -5.26% (inactive)
same,max response,[12],-2.22% (inactive) and 5.06% (inactive)
same,Potency,[13],inactive
same,"parasite growth, % of DMSO control",[8],96.2%
NC1(c2ccc(-c3nc4ccn5c(=O)[nH]nc5c4cc3-c3ccccc3)cc2)CCC1,outcome,[15],inactive
same,Potency,[7],11.8 µM (active)
same,remaining parasite growth % (stronger effect = lower value),[16],36.9% and -1.39%
same,"activity, percent of control",[17],14.1% and -0.386%
same,"parasite growth, % of DMSO control",[8],5.65%
CCN1CCCC1CNC(=O)c1cc(S(N)(=O)=O)ccc1OC (stereo unspecified),outcome,[1],inactive
same,outcome,[2],inactive
same,outcome,[3],inactive
same,outcome,[4],inactive
same,outcome,[5],inactive
same,outcome,[6],inactive
same,max response,[7],13% (inactive)
same,"parasite growth, % of DMSO control",[8],101%
